# Most compounds without a hit are left out; they make up all but 3% or so of the library.
# Rv3671c protease = Rv3671c serine protease inhibitors, primary screen, biochemical, fluorescence polarization, M. tuberculosis H37Rv | P9WHR9 | inhibition, % at 5.96 µM | 320,000 tested, 0.048% active | AID 2606, 2010; in the data active = inhibition above about 38%;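 also: extracellular domain of Rv3671c used as enzyme; 0% = enzyme with DMSO and 100% = no enzyme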
# Target sequence (P9WHR9 whole entry, looked up, the tested form may be a part): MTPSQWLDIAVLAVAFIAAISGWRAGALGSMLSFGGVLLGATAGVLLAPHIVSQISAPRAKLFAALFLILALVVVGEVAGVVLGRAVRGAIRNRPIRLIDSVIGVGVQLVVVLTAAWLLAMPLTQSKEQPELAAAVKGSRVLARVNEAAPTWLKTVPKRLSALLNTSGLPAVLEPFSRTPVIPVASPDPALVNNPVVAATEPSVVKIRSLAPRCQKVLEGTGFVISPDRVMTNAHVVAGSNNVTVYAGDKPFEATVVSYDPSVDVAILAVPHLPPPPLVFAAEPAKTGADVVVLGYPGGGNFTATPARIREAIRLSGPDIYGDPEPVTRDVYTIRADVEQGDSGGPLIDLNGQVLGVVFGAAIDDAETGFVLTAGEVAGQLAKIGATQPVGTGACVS
# FadD28 binding = inhibitors of FadD28 bisubstrate probe binding, primary screen, biochemical, fluorescence polarization, single point; 360,000 tested, 0.22% active; Mycobacterium tuberculosis FadD28 fatty-acid-AMP ligase; inhibition, % at 12.5 µM; AID 588549, 2011; in the data active = inhibition above about 8.5%, passing the limit was not always enough
# BioA inh = M. tuberculosis BioA enzyme inhibitors, primary screen, biochemical, plate reader, single point, HTS; AID 602481, 2012; purified M. tuberculosis BioA enzyme; 7,8-diaminopelargonic acid synthase BioA (Mycobacterium tuberculosis); 360,000 tested, 0.096% active; inhibition, % at 9.99 µM; in the data active = inhibition above about 40%
# FBA Mtb inh = Mtb FBA enzyme inhibitors, primary screen, biochemical, fluorescence, strain H37Rv. Fructose-bisphosphate aldolase (Mycobacterium tuberculosis (strain ATCC 25618 / H37Rv)), …. purified M. tuberculosis FBA, fluorescence read-out. inhibition, % at 1 µM. 360,000 tested, 2.3% active. AID 588726, 2011;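 also: 0% = vehicle and 100% = reference inhibitor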
# GDH-TPI counter-1 = GDH-TPI coupling enzyme inhibitors, primary screen, artefact control for M. tuberculosis FBA inhibitor project, biochemical, absorbance, full deck | AID 588335, 2011 | GDH-TPI coupled enzyme counterscreen, NADH absorbance | inhibition, % at 4.8 µM | 360,000 tested, 1.2% active; in the data active = inhibition above about 30%;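 also: 0% = DMSO wells and 100% = wells lacking the enzyme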
# Mtb FBA inh conf = M. tuberculosis aldolase blockers, biochemical, fluorescence, strain H37Rv, confirmation | AID 651616, 2012 | purified M. tuberculosis FBA, fluorescence read-out | 5,600 tested, 78% active | shares compounds with FBA Mtb inh | inhibition, % at 1 µM;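 also: 0% = vehicle wells and 100% = reference inhibitor wells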
# GDH-TPI counter-2 = GDH-TPI coupling enzyme inhibitors, artefact control for M. tuberculosis FBA inhibitor project, biochemical, fluorescence, high throughput; shares compounds with FBA Mtb inh; GDH-TPI coupled enzyme counterscreen; inhibition, % at 1 µM; 5,600 tested, 81% active; AID 652141, 2013; in the data active = inhibition above about 10%
# GDH-TPI dose = GDH-TPI coupling enzyme inhibitors, dose response, artefact control for M. tuberculosis FBA inhibitor project, biochemical, fluorescence, IC50; AID 652145, 2013; GDH-TPI coupled enzyme assay, artifact counterscreen; shares compounds with FBA Mtb inh; IC50, µM; 170 tested, 79% active; call rule not given here
# * hit, by the source's call; · = no result given; + = active, no number. Rule as the data show it, unless noted: active = inhibition above about 27%; inactive = the rest.
SMILES,Rv3671c protease,FadD28 binding,BioA inh,FBA Mtb inh,GDH-TPI counter-1,Mtb FBA inh conf,GDH-TPI counter-2,others
COc1ccc(C2Nc3ccccc3C(=O)N2Cc2ccccc2)cc1COc1ccccn1 (stereo unspecified),4,-6,1,78*,-8,64*,54*,
COc1c(O)ccc(/C=N/NC(=O)c2ccc3c(c2)OCCO3)c1[N+](=O)[O-],-11,-1,-1,-2,62*,·,·,
O=C(O)CSc1nc(-c2ccccc2)c(-c2ccccc2)[nH]1,6,-2,·,29*,-3,1,1,
CCOc1ccc(NC(=O)Nc2cc(-c3ccccc3)sc2C(=O)OC)cc1,-10,-1,-2,1,10,·,·,
O=C(/C=C/c1cn(-c2ccccc2)nc1-c1ccc2c(c1)OCCO2)NCCO,-56,-2,·,6,5,·,·,
CCCNC(=O)C[C@H]1C[C@H]2c3cc(NS(C)(=O)=O)ccc3O[C@H]2[C@H](CO)O1,·,·,0,·,·,·,·,
CC(C)(C)c1ccc(C(=O)NCc2ccccc2)cc1,-4,1,·,2,-6,·,·,
CN1[C@@H]2Cn3c(ccc(-c4ccc(F)cc4)c3=O)[C@H]1[C@@H](C(=O)Nc1nccs1)[C@@H]2CO,·,·,1,·,·,·,·,
CS(=O)(=O)c1ccc(-c2cnc3c(NC=O)cc(-c4ccsc4)cn23)cc1,·,-4,2,29*,19,167*,136*,
COc1ccc(NC(=O)Nc2ccc3c(c2)[C@@H]2C[C@H](CC(=O)O)O[C@@H](CO)[C@@H]2O3)cc1,·,·,-1,·,·,·,·,
COc1ccc(CN(C)C[C@H]2OCCCC[C@@H](C)Oc3ccc(NC(=O)Nc4c(C)noc4C)cc3C(=O)N([C@H](C)CO)C[C@@H]2C)cc1,·,·,0,·,·,·,·,
CN(C)C(=O)C[C@H]1CC[C@H](NC(=O)C2CC2)[C@H](CO)O1,·,·,-1,·,·,·,·,
Cc1cccn2c(=O)c3cc(C(=O)NCCN4CCOCC4)c(=N)n(CCc4ccccc4)c3nc12,2,-3,0,102*,13,58*,55*,
Cc1ccnc(SCc2cn3c(C)cc(C)nc3n2)n1,-9,-4,·,100*,-5,46*,48*,
CCc1nc(-c2cc3ccc(C)cc3[nH]c2=O)no1,-6,-1,·,30*,20,91*,82*,
CCOC(=O)Cc1cc(-c2ccc(OC)cc2)nc2ccc3ccccc3c12,-22,-2,·,35*,3,110*,89*,
CCN1CCN(Cc2ccc(NC(=O)c3cc(NC(=O)c4cc(C)on4)cc(OC)c3)cc2C(F)(F)F)CC1,-8,-15,2,-4,10,·,·,
N#Cc1cc(-c2cccc(Cl)c2)c[nH]c1=O,3,-1,·,46*,15,10,7,GDH-TPI dose=4.1*
Clc1ccc2nc(-c3ccc4c(c3)OCO4)cn2c1,-2,-1,1,45*,29,+,+,
Nc1ccc(C(=O)O)cc1S(=O)(=O)O,8,-4,-2,0,-8,·,·,
COc1cc(C(=O)NCCC2=CCCCC2)cc(OC)c1OC,-4,-4,0,1,-1,·,·,
N#Cc1nc(-c2ccccc2)oc1NCCN1CCCCC1,-1,-2,·,81*,-9,67*,68*,
Fc1cccc(Cc2c(-c3ccco3)nc3c4ccccc4ccn23)c1,·,-10,-2,27*,·,68*,46*,
N=c1c(C(=O)NC2CCCCC2)cc2c(=O)n3ccccc3nc2n1Cc1ccc(F)cc1,-1,1,-2,40*,4,70*,51*,
CCC(=O)N1C[C@H](C)[C@H](OC)CN(C)C(=O)c2ccc(NC(=O)Nc3ccccc3)cc2OC[C@@H]1C,·,·,0,·,·,·,·,
SMILES,Rv3671c protease,FadD28 binding,BioA inh,FBA Mtb inh,GDH-TPI counter-1,Mtb FBA inh conf,GDH-TPI counter-2,others
COC(=O)c1cc(=O)c2cccc(OC)c2[nH]1,8,-3,0,43*,16,+,+,
O=C(CSc1nc2c([nH]c3ccccc32)c(=O)n1-c1ccccc1F)NCC1CCCO1 (stereo unspecified),-2,1,2,36*,1,89*,53*,
Cc1ccc(-c2cnc(-c3ccccc3C(=O)O)o2)cc1,-10,-1,0,70*,0,11,-3,GDH-TPI dose=1.6*
COc1ccc2oc(C(=O)OCC(=O)NC(C)(C#N)C3CC3)c(C)c2c1 (stereo unspecified),-1,-3,0,31*,7,21,24*,
O=c1[nH]c2ccc(Cl)cc2c(O)c1Cc1ccccc1,-8,-4,·,35*,12,+,193*,
CCN(CC)c1ccc(C(=O)OCc2cc(=O)oc3cc(O)ccc23)cc1,-6,-1,-3,72*,32*,-4,-2,
Cc1cc(OC(C)C(=O)NCC2CCC(C(=O)O)CC2)c2c(C)c(Cc3ccccc3)c(=O)oc2c1 (stereo unspecified),-6,0,1,22,10,·,·,
O=C(CN1C(=O)CCC1=O)Nc1nc(-c2nc3ccccc3s2)cs1,6,-7,0,34*,-2,10,4,
Cn1c2ccccc2c(=O)c2c(=O)n(Cc3ccco3)c(-c3ccc(F)cc3)nc21,-6,-2,0,1,20,·,·,
COc1ccccc1CNC(=O)COC(=O)c1nccnc1N,-4,-3,0,48*,0,9,-6,
CCOC(=O)c1ccc(-c2ccc(C=O)o2)cc1,0,-4,·,16,22,·,·,
Cc1cnc(C(=O)OCC(=O)C23CC4CC(CC(C4)C2)C3)cn1,1,-2,0,-1,11,·,·,
O=C(Cc1ccccn1)N1CC[C@@H]2[C@H](CO)Nc3ccc(-c4cccc(F)c4)cc3[C@@H]21,·,·,4,·,·,·,·,
C[C@@H]1CN([C@H](C)CO)C(=O)c2cc(NC(=O)Cc3ccccc3)ccc2O[C@@H](C)CCCCO[C@H]1CN(C)Cc1ccncc1,·,·,0,·,·,·,·,
COc1cc(/C=N/NC(=O)c2nonc2C)ccc1O,11,1,0,3,14,·,·,
CC(=O)Oc1ccc2c(=O)c(-c3ccccc3)c(C)oc2c1,-4,-2,-1,43*,3,49*,43*,

# Compound activity deposited in PubChem BioAssay by several laboratories.
